Holding throughout (assay): NCI-60 one-dose screen, 48 h (100 = growth as untreated, 0 = no growth, -100 = all killed)
One test has as its system HCT-15 colon. As to conditions: 10 µM.
For another test, the system named is SNB-75 CNS. As to conditions: 10 µM.
Another test concerns U251 CNS. As to conditions: 10 µM unless noted.
Another test deals with PC-3 prostate. As to conditions: 10 µM.
For the next test, the system named is SK-MEL-5 melanoma. As to conditions: 10 µM unless noted.
A further test relates to LOX IMVI melanoma. As to conditions: 10 µM unless noted.
For another test, the system named is SK-MEL-28 melanoma. As to conditions: 10 µM.
Another test concerns UACC-62 melanoma. As to conditions: 10 µM.
For a further test, the system named is SNB-19 CNS. As to conditions: 10 µM.

“And” between values parts separate entries of the source, which are not always exact repeats. Equal values may be shown once. The panel holds about 83,000 compounds, 20% with a hit somewhere; the sample as a whole holds those more often.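 A percent growth of 40 corresponds to 60% growth inhibition; 0 means no net growth; -100 means all cells died. Active threshold: below 10.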 The source made the active and inactive calls.

Consider `OC(CN1CCCC2CCCCC21)c1cc2ccccc2c2ccccc12` (stereo not given), for which the growth in the test on HCT-15 colon was 22.5% (inactive); in the test with SNB-75 CNS, 12.5% (inactive); in the test with U251 CNS it was 28.2% (inactive); in the test on PC-3 prostate it was 38.5% (inactive); in the test with SK-MEL-5 melanoma it was -84.6% (active); in the test on LOX IMVI melanoma it was -19.9% (active). Moreover, the growth with SK-MEL-28 melanoma is 49.4% (inactive).
For `CC[N+](CC)=c1ccc2nc3c(cc(N)c4ccccc43)oc-2c1`, the growth is -54.6% (active) with HCT-15 colon; -73.4% (active) in the test on SNB-75 CNS; -76.1% (active) in the test with U251 CNS; -48.8% (active) in the test with PC-3 prostate; -79.9% (active) in the test on UACC-62 melanoma; -58.7% (active) with LOX IMVI melanoma. Further, the growth in the test on SK-MEL-28 melanoma was -61.8% (active).
On to `Nc1ccc2cc3ccc(N)cc3nc2c1`, for which the growth in the test with HCT-15 colon was 105% (inactive) and 15.3% (inactive); in the test on SNB-75 CNS, 101% (inactive); in the test on U251 CNS it was 104% (inactive) and 8.67% (active); with PC-3 prostate, 94.5% (inactive) and 14.4% (inactive); in the test on SK-MEL-5 melanoma, 105% (inactive) and -3.97% (active); in the test with UACC-62 melanoma it was 109% (inactive) and -35.5% (active). The growth was 105% (inactive) and -30.1% (active) in the test on LOX IMVI melanoma; 108% (inactive) and -6.93% (active) in the test on SK-MEL-28 melanoma.
For `N=S(c1ccccc1[N+](=O)[O-])c1ccccc1[N+](=O)[O-]`, the growth in the test on HCT-15 colon is -49.6% (active); in the test on SNB-19 CNS, 108% (inactive); in the test with U251 CNS, 84.5% (inactive); in the test with PC-3 prostate it was 89.4% (inactive); in the test on SK-MEL-5 melanoma, 50.3% (inactive); in the test on UACC-62 melanoma, 67.9% (inactive). Also, the growth is 3.28% (active) with LOX IMVI melanoma and 77.5% (inactive) with SK-MEL-28 melanoma.
For `CC(=O)OCC(OC(C)=O)C(OC(C)=O)C(OC(C)=O)C(OC(C)=O)C(/C=N/Nc1ccccc1)=N/Nc1ccccc1` (stereo not given), the growth was 59.5% (inactive) in the test on HCT-15 colon; 87.4% (inactive) in the test on SNB-75 CNS; 72.5% (inactive) with U251 CNS; 55.9% (inactive) in the test on PC-3 prostate; 91.9% (inactive) with SK-MEL-5 melanoma; 36.8% (inactive) with LOX IMVI melanoma. For the same molecule, the growth in the test with SK-MEL-28 melanoma is 101% (inactive).
On to `CCCCCCCCCCCCCCCCCCOCC(COP(=O)([O-])OCC[N+](C)(C)C)OC` (stereo not given), for which the growth in the test on HCT-15 colon is 61% (inactive); with SNB-75 CNS, 84.4% (inactive); with U251 CNS, 72.4% (inactive); in the test on PC-3 prostate, 29.5% (inactive); in the test on SK-MEL-5 melanoma, 62.5% (inactive); with UACC-62 melanoma, 73.3% (inactive). In the test on LOX IMVI melanoma, the growth was 84.6% (inactive).
`CS(=O)(=O)OC1CC(n2ccc(=O)[nH]c2=O)OC1COC(c1ccccc1)(c1ccccc1)c1ccccc1` (stereo not given): the growth is 93.7% (inactive) in the test with HCT-15 colon; 103% (inactive) in the test on SNB-75 CNS; 91.3% (inactive) in the test on PC-3 prostate; 101% (inactive) in the test with SK-MEL-5 melanoma; 97.7% (inactive) in the test on UACC-62 melanoma; 104% (inactive) in the test with SK-MEL-28 melanoma.
Consider `Nc1c2ccccc2nc2ccccc12`, for which the growth in the test on HCT-15 colon is 5.79% (active) and 15.8% (inactive) and 26.5% (inactive); in the test on SNB-75 CNS it was 33.1% (inactive) and 51.8% (inactive) and 89.3% (inactive); with U251 CNS it was 6.74% (active) and 26.5% (inactive) and 34.7% (inactive); in the test with PC-3 prostate, 23.7% (inactive) and 9.05% (active) and 41.1% (inactive); in the test with SK-MEL-5 melanoma it was 5.28% (active) and 19.7% (inactive) and 39.5% (inactive); with UACC-62 melanoma it was 13.9% (inactive) and 36.3% (inactive) and 27.3% (inactive). Also, the growth in the test on LOX IMVI melanoma is -53.7% (active) and 14.9% (inactive) and 12.4% (inactive); in the test with SK-MEL-28 melanoma, 18% (inactive) and 28.2% (inactive) and 82.1% (inactive).
As to `Oc1ccc(N=Nc2ccccn2)c(O)c1`, the growth was 30.5% (inactive) with HCT-15 colon; 54.6% (inactive) in the test with SNB-75 CNS; 31.2% (inactive) with SNB-19 CNS; 24.2% (inactive) in the test on U251 CNS; 36.1% (inactive) in the test on PC-3 prostate; -34.1% (active) in the test on UACC-62 melanoma. Further, the results for the growth with LOX IMVI melanoma and in the test with SK-MEL-28 melanoma were 8.85% (active) and 31.7% (inactive), respectively.
For `COc1c(O)cc2oc3cc(O)c(CC=C(C)C)c(O)c3c(=O)c2c1CC=C(C)C`, the growth in the test with HCT-15 colon is 24.1% (inactive); in the test on SNB-75 CNS it was 82.7% (inactive); in the test on U251 CNS, 47.9% (inactive); in the test with PC-3 prostate it was 41.1% (inactive); in the test with SK-MEL-5 melanoma, 90% (inactive); in the test on LOX IMVI melanoma, 0.237% (active). Further, the growth with SK-MEL-28 melanoma is 87.8% (inactive).
In the case of `CCCCCCCCCCSC(=N)N`, the growth with HCT-15 colon was -4.11% (active); in the test on SNB-75 CNS it was 80.7% (inactive); in the test on U251 CNS, 5.37% (active); in the test on PC-3 prostate it was 59% (inactive); with SK-MEL-5 melanoma, 50.7% (inactive); in the test on UACC-62 melanoma, -35% (active). For the same molecule, the growth with LOX IMVI melanoma is 47.8% (inactive); in the test with SK-MEL-28 melanoma it was 89.3% (inactive).
Consider `O=C1C=C(O)c2ccccc2C1=O.[Ag]`, for which the growth in the test on HCT-15 colon is 88.2% (inactive); in the test with SNB-75 CNS, 87.9% (inactive); in the test with PC-3 prostate it was 78.7% (inactive); with UACC-62 melanoma it was 108% (inactive); with SK-MEL-28 melanoma, 92.3% (inactive).
Regarding `O=C(Nc1ccc(C(=O)O)c(O)c1)c1ccccc1`, the growth with HCT-15 colon was 104% (inactive) and 99% (inactive); in the test with SNB-75 CNS, 96.4% (inactive) and 96.3% (inactive); in the test with U251 CNS it was 96.6% (inactive) and 104% (inactive); in the test on PC-3 prostate it was 91% (inactive) and 97.5% (inactive); with SK-MEL-5 melanoma, 107% (inactive) and 106% (inactive); in the test with UACC-62 melanoma, 96.7% (inactive) and 96.4% (inactive). Moreover, the growth with LOX IMVI melanoma was 97.4% (inactive) and 97% (inactive); in the test with SK-MEL-28 melanoma it was 110% (inactive) and 151% (inactive).
For the molecule `NNc1ccc2ccccc2c1`, the growth with HCT-15 colon was 91.2% (inactive) and 97% (inactive); with SNB-75 CNS, 79.1% (inactive) and 75.7% (inactive); with U251 CNS, 103% (inactive) and 101% (inactive); in the test on PC-3 prostate, 73% (inactive) and 82% (inactive); in the test on SK-MEL-5 melanoma, 89.3% (inactive) and 87.6% (inactive); in the test with UACC-62 melanoma, 78% (inactive) and 99.9% (inactive). Besides, the growth is 75.5% (inactive) and 91.7% (inactive) in the test on LOX IMVI melanoma; 111% (inactive) and 114% (inactive) in the test with SK-MEL-28 melanoma.
Consider `Clc1cc(Cl)c(Cl)nn1`, for which the growth was 107% (inactive) in the test on HCT-15 colon; 107% (inactive) with SNB-75 CNS; 81.1% (inactive) with U251 CNS; 80.9% (inactive) in the test with PC-3 prostate; 103% (inactive) in the test on SK-MEL-5 melanoma; 88.7% (inactive) in the test on UACC-62 melanoma. For the same molecule, the growth in the test with LOX IMVI melanoma was 95.7% (inactive); in the test on SK-MEL-28 melanoma, 116% (inactive).

Values taken from PubChem BioAssay (NCI).
